Laboratory results taken from PubChem BioAssay (NCATS).
Inconclusive results are not listed. Calls of active or inactive are those of the source. Calls come from the whole dose curve; as a rule, active = well fitted curve in the direction sought with a large enough effect; inconclusive = small, poorly fitted or top-dose-only effect, or another doubt; inactive = no such curve, though single readings can be large; an effect the other way counts as inactive or inconclusive.

Tests used:
[1] = Cellular Toxicity (caspase-3) Renal Proximal Tubule (AID 667); conditions: renal proximal tubule cells; at 91.7 µM (top of the series), primary cells freshly taken from rat, solvent-only wells 0%, staurosporine 100% unless noted;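 note: cells exposed to compound for 16 hours at 37 °C before detection; 0% = DMSO basal and 100% = 10 µM staurosporine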
Method in brief: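 Freshly isolated primary rat kidney proximal tubule cells, 1000/well, treated 16 hr at 37 °C, then Caspase-Glo 3/7 luminescence after 1 hr. Normalized to DMSO and 10 uM staurosporine; AC50 from Hill fit.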

[2] = target: Cytochrome P450 3A4 (Homo sapiens) (UniProt P08684); test: qHTS Assay for Inhibitors and Substrates of Cytochrome P450 3A4 (AID 884); note: % is set by controls: 0 for no effect and ±100 for the full control effect; nearly all actives have a fitted effect of over 50% in size
Method in brief: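 20 nM human CYP3A4 with 25 uM Luciferin-PPXE (at KM) in 200 mM KPO4, preincubated 10 min with compound; NADPH regeneration started a 60 min RT reaction. Luciferin detected by luminescence, normalized to 57 uM ketoconazole as full inhibition.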

[3] = Cell Viability - LYMP2-001 (AID 921);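 note: 0% = DMSO only and full inhibition = tetraoctylammonium bromide control wells; nearly all actives have a fitted effect of over 70% in size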
Method in brief: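 Human lymphoblastoid LYMP2-001 cells, 2500 per well, in complete medium, treated 24 h at 37 C. Viability from cellular ATP by CellTiter-Glo luminescence; AC50 from Hill-equation fits of qHTS concentration-response.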

[4] = MultiTox-Fluor Cytotoxicity Assay - LYMP1-001 - Dead Cells (AID 946)
Method in brief: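 In this qHTS, 15 uM tetraoctylammonium bromide defined 100% and DMSO defined basal activity. Lymphoblastoid cells (LYMP1-001, 2500 per well) received compound for 16 hr at 37 C before a fluorogenic dead-cell substrate readout at 485/520 nm.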

[5] = MultiTox-Fluor Cytotoxicity Assay - LYMP1-001 - Live Cells (AID 947);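 note: 0% = DMSO only and full inhibition = tetraoctylammonium bromide control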
[6] = Cell Viability - LYMP1-002 - Assay at 16 hr (AID 948);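 note: 0% = DMSO alone and full effect = 92 µM tetraoctylammonium bromide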
Method in brief: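 LYMP1-002 human lymphoblastoid cells, 2500/well, were treated with compounds for 16 hr at 37 C in complete medium. Viability was read as intracellular ATP by CellTiter-Glo luminescence, and AC50 was derived from a Hill fit to concentration-response data.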

[7] = MultiTox-Fluor Cytotoxicity Assay - LYMP1-002 - Dead Cells (AID 960);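 note: cells exposed to compound for 16 h at 37 °C; nearly all actives have a fitted effect of over 60% in size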
Method in brief: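 LYMP1-002 cells 2500/well; 5 hr 37 C pre-incubation; compound 16 hr 37 C; MultiTox-Fluor reagent 60 min RT; dead-cell fluor Ex/Em 485/520. Norm. to DMSO (0%) vs 15 uM tetraoctylammonium bromide (100%); Hill AC50.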

[8] = MultiTox-Fluor Cytotoxicity Assay - LYMP1-003 - Dead Cells (AID 961);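 note: cells exposed to compound for 16 h at 37 °C; nearly all actives have a fitted effect of over 70% in size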
Method in brief: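 Acute toxicity is scored as increased dead-cell protease activity in human lymphoblastoid LYMP1-003 cells after 16 h compound exposure in complete culture medium. Activity is normalized to DMSO basal and 15 uM tetraoctylammonium bromide as full response.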

[9] = MultiTox-Fluor Cytotoxicity Assay - LYMP1-003 - Live Cells (AID 962);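 note: cells exposed to compound for 16 hours at 37 °C; 0% = DMSO only and full loss = 92 µM tetraoctylammonium bromide; cytotoxic hits lower the live-cell protease signal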
Method in brief: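 qHTS, 1536-well; 2500 cells/well LYMP1-003; 5 hr 37 C settle; cpd 16 hr 37 C; MultiTox-Fluor reagent 60 min RT; live-cell protease fluor. 405/510; Hill-fit AC50; tetraoctylammonium bromide pos. ctrl.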

[10] = Cell Viability - LYMP1-003 - Assay at 24 hr (AID 963);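 note: plate controls were DMSO only for no effect and tetraoctylammonium bromide positive control for full effect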
Method in brief: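 Cells seeded at 2500/well, 5 hr at 37 C; compounds added; 24 hr at 37 C; CellTiter-Glo added, 30 min room temperature; luminescence read. Decrease in ATP taken as cytotoxicity, AC50 from Hill modelling.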

[11] = Cell Viability - LYMP1-003 - Assay at 40 hr (AID 964); note: % is set by controls: 0 for no effect and ±100 for the full control effect; nearly all actives have a fitted effect of over 60% in size
Method in brief: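 Cells were seeded at 2500 per well and incubated 5 hr at 37 C. Compounds were added across a concentration series and left 40 hr at 37 C. CellTiter-Glo was added for 30 min at room temperature before luminescence reading.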

[12] = Cell Viability - LYMP2-003 (AID 965);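 note: cells exposed to compounds for 24 h before reading; 0% = DMSO only and full effect = 92 µM tetraoctylammonium bromide; nearly all actives have a fitted effect of over 50% in size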
Method in brief: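 Human lymphoblastoid LYMP2-003 cells, 2500/well, exposed to compounds for 24 h at 37 C in complete medium. Viability read as intracellular ATP by CellTiter-Glo luminescence; AC50 from Hill-equation fits of qHTS concentration-response data.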

[13] = Cell Viability - LYMP2-004 (AID 966);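 note: plate controls were DMSO only for no effect and tetraoctylammonium bromide control for full effect; nearly all actives have a fitted effect of over 65% in size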
Method in brief: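 Cells seeded 2500/well, rested 5 hr at 37 C, dosed across a concentration series, incubated 24 hr at 37 C, then CellTiter-Glo added for 30 min at room temperature and luminescence read. Hill fitting gave AC50.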

[14] = Cell Viability - LYMP2-009 (AID 968);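 note: 0% = DMSO alone and the full-kill end = tetraoctylammonium bromide at 92 µM; nearly all actives have a fitted effect of over 55% in size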
[15] = Cell Viability - LYMP2-015 (AID 971);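 note: 0% = DMSO only and full effect = 92 µM tetraoctylammonium bromide; nearly all actives have a fitted effect of over 55% in size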
Method in brief: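 Luminescent ATP read-out (CellTiter-Glo) served as the viability measure after lymphoblastoid cells were exposed to compounds for 24 hours at 37 C. Concentration-response data were fitted with the Hill equation to give AC50.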

[16] = Cell Viability - LYMP2-017 (AID 972); note: % is set by controls: 0 for no effect and ±100 for the full control effect; nearly all actives have a fitted effect of over 55% in size
Method in brief: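 2500 cells/well, 5 h 37 C; cpd 24 h 37 C in complete medium; CellTiter-Glo, 30 min RT; luminescence (ATP). AC50 via Hill fit, qHTS.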

[17] = Cell Viability - LYMP2-019 (AID 973);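 note: 0% = DMSO alone and full effect = 92 µM tetraoctylammonium bromide; nearly all actives have a fitted effect of over 55% in size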
Method in brief: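 Luminescent ATP read-out (CellTiter-Glo, 30 min room temperature) served as the viability measure after 24 hr treatment of lymphoblastoid cells at 37 C. Concentration-response data were fitted to the Hill equation for AC50.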

[18] = Cell Viability - LYMP2-021 (AID 974)
Method in brief: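 Plate 2500 lymphoblastoid cells per well and incubate 5 hr at 37 C. Add compounds over a concentration range and incubate 24 hr at 37 C. Add CellTiter-Glo, wait 30 min at room temperature, read luminescence.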

[19] = Cell Viability - LYMP2-025 (AID 976);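 note: plate controls were DMSO only for no effect and tetraoctylammonium bromide control for full effect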
Method in brief: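 Seed 2500 LYMP2-025 cells/well; 5 hr at 37 C; add compound; 24 hr at 37 C; add CellTiter-Glo; 30 min RT; read luminescence. AC50 from Hill-modelled concentration-response.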

[20] = Cell Viability - LYMP2-002 (AID 977);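 note: compound exposure lasted 24 h at 37 °C; plate controls were DMSO only for no effect and 92 µM tetraoctylammonium bromide for full effect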
Method in brief: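 Cytotoxicity is scored as concentration-dependent loss of cellular ATP in a human lymphoblastoid line after 24 hr compound treatment at 37 C. AC50 is obtained by modelling concentration-response data with the Hill equation.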

[21] = Cell Viability - LYMP2-007 (AID 979);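 note: cells exposed to compound for 24 h before reading; 0% = DMSO only and the negative end = 92 µM tetraoctylammonium bromide; nearly all actives have a fitted effect of over 60% in size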
Method in brief: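 Luminescent ATP signal (CellTiter-Glo) serves as the viability read-out after 24 hr compound treatment of lymphoblastoid cells in complete medium at 37 C. Concentration-response data were fitted to the Hill equation to give AC50 values.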

[22] = Cell Viability - LYMP2-008 (AID 980); note: % is set by controls: 0 for no effect and ±100 for the full control effect; nearly all actives have a fitted effect of over 60% in size
Method in brief: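 qHTS, human lymphoblastoid line, 2500 cells/well; 5 hr preincubation, 24 hr compound, 37 C. CellTiter-Glo ATP luminescence. AC50 via Hill equation. Tetraoctylammonium bromide positive control.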

[23] = Cell Viability - LYMP2-010 (AID 981)
Method in brief: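 Luminescent ATP signal (CellTiter-Glo) served as the viability read-out. Cells of the human lymphoblastoid line were treated with compound over a concentration range for 24 hours at 37 C, and AC50 values came from Hill-equation modeling.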

Cytochrome P450 3A4 (Homo sapiens), sequence (P08684 whole entry, looked up): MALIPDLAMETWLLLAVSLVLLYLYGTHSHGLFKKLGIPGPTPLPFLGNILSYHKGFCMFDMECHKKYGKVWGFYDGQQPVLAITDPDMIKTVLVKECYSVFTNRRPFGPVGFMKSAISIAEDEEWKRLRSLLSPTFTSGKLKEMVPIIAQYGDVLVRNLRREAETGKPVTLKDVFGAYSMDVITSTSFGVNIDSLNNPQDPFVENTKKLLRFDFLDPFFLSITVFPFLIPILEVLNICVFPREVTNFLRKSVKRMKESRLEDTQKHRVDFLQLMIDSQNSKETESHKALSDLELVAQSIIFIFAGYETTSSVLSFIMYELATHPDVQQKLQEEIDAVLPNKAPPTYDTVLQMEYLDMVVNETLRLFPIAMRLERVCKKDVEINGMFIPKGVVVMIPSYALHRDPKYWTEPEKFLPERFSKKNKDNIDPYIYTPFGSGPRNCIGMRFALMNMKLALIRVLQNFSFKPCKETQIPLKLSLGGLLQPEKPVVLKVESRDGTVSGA

CCCOC(=O)c1ccccc1C(=O)OCCC
inactive: caspase-3 activation [1] 0.709% | Potency [2] | Potency [3] | Potency [4] | Potency [5] | Potency [6] | Potency [7] | Potency [8] | Potency [9] | Potency [10] | Potency [11] | Potency [12] | Potency [13] | Potency [14] | Potency [15] | Potency [16] | Potency [17] | Potency [18] | Potency [19] | Potency [20] | Potency [21] | Potency [22] | Potency [23]
